DAX1 StAR inh – DAX1 (NR0B1) inhibition, primary screen; HEK293T StAR-luciferase reporter, SF-1/DAX-1 repression relief; inhibition, % at 6.8 µM; 370,000 tested, 1.1% active; AID 652010;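 active = inhibition above the mean over all tested compounds plus 3 SD, cut at about 3.6% in these data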;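 note: 0% = DAX-1 cells with DMSO and 100% = cells lacking DAX-1 with DMSO; higher inhibition means more luminescence from relief of DAX-1 repression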
hcDAF-12 act – activators of H. contortus DAF-12 nuclear receptor | HEK293 hcDAF-12 lit1-tk-luc reporter, luminescence; 0% DMSO, 100% Δ7-dafachronic acid | activation, % at 6.8 µM | 370,000 tested, 1.4% active;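 active = activation above the mean of all tested compounds plus 3 SD, cut at about 5.5% in these data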;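 note: 100% = response to 3 µM Δ7-dafachronic acid high control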
SMARCA2 act – SMARCA2 function activation, primary screen. MG213 cells, MMTV-luciferase reporter, dexamethasone, overnight. activation, % at 9.1 µM. 370,000 tested, 1% active; in the data active = activation above about 7.8%;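 note: 0% = vehicle wells and 100% = reference activator wells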
hgDAF-12 ag – hgDAF-12 agonism, primary luciferase screen; HEK293 GAL4-hgDAF12 UAS-luciferase reporter, agonist luminescence; normalized to butyrate control; activation, % at 6.8 µM; 370,000 tested, 1.8% active;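 active = activation above a cutoff set at the mean of all screened compounds plus 3 SD, cut at about 10% in these data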;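 note: 0% = DMSO wells and 100% = sodium butyrate wells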
ssDAF-12 act – activates DAF-12 receptor from parasite S. stercoralis; activation, % at 6.8 µM; HEK293 ssDAF-12/GRIP1 lit1-tk-luc reporter, luminescence; % of 3 µM dafachronic acid response; 370,000 tested, 1% active;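 active = activation above the mean over all tested compounds plus 3 SD, cut at about 0.9% in these data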;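 note: 0% = DMSO-only wells and 100% = 3 µM delta7-dafachronic acid wells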
* = called active by the depositor; / = not tested or not shown. Compounds with a hit are over-represented: about 4.2% of the library has one in this group of screens.

SMILES | DAX1 StAR inh | hcDAF-12 act | SMARCA2 act | hgDAF-12 ag | ssDAF-12 act
O=C(Nc1ccc(Cl)cc1)c1ccc2sc([C@@H]3O[C@H](CO)[C@@H](O)[C@H]3O)nc2c1 | 2 | 4 | 4 | 11* | 0
CSc1ccccc1C(=O)Nc1ccc2c(c1)CCC2 | 0 | 2 | 5 | 7 | 0
C/[N+]([O-])=C/c1c(OCc2ccc(Cl)cc2Cl)ccc2ccccc12 | 0 | 6.0* | -3 | 5 | 0
CC(=O)Nc1ccc2c(c1)CCc1ccccc1-2 | 0 | -1 | 1 | 4 | 0
Nc1ccccc1N=c1ssnc1Cl | 1 | 6 | -1 | 7 | -1
CC1CC(Nc2ccccc2N)=CC(=O)O1 (stereo not drawn) | 2 | 5.8* | 7 | 10 | 0
Cc1ccnc(NC(=O)Nc2ccc3c(c2)OCO3)c1 | 3 | 2 | 6 | 12* | -1
Cc1ccc(-c2nc(-c3ccccn3)sc2CC(=O)O)cc1 | 0 | -1 | 0 | 6 | -1
CC(C)=CCC/C(C)=C/C[C@]12C[C@H](C(=O)O)N(C(=O)OC(C)(C)C)[C@@H]1N(C(=O)OC(C)(C)C)c1ccccc12 | / | 2 | / | -4 | -1
N=C1/C(=C/c2cccs2)C(=O)N=C2SN=C(SCc3ccccc3)N12 | 0 | -1 | 3 | 5 | -1
Cn1c(-c2ccccc2)cc2onc(-c3ccccc3)c2c1=O | 3 | 5.6* | 1 | 4 | 0
CCNC(=O)O/N=C(\C)c1sc(-c2ccc(Cl)cc2)nc1C | 2 | 5 | 4 | 11* | 0
CCN(CC)C(=S)SCC(=O)c1ccc(F)cc1 | 2 | 3 | 4 | 9 | 1.1*
CC(=O)c1ccc(NC(=O)CC(C)S(=O)(=O)c2ccc3c(c2)CCN3C(C)=O)cc1 (stereo not drawn) | 4.1* | 1 | -2 | 0 | -1
CCC(=O)N1CCC(C(=O)NC2CCCc3ccccc32)CC1 (stereo not drawn) | -1 | -2 | -5 | 0 | -1
CCCc1ccc2c(C)cccc2n1 | 0 | 0 | 2 | 4 | 1
Cc1cccc2nc3ccccc3cc12 | 0 | 0 | -3 | 1 | -1
C[C@@H]1ON(C)[C@H]2C[C@H]3c4[nH]c5cccc(-c6ccccc6)c5c4CCN3C[C@@H]12 | 0 | 0 | -5 | 1 | -1
Cc1c2cnccc2c(C)c2c1oc1ccccc12 | 1 | 2 | 6 | 11* | -1
CCCC[C@H](C(=O)N(C)c1ccccc1)[C@@H](O)c1ccc(C(C)=O)cc1 | 0 | -4 | 2 | 0 | -1
Cc1ccc(NC(=O)c2cc(=O)[nH]c3ccccc23)cc1 | 0 | 1 | 2 | 0 | -1
O=C(NCCc1cccs1)c1cccs1 | 3 | 2 | 3 | 11* | 0
COc1ccccc1/C=C/C(=O)N1CCOCC1 | 0 | 0 | -3 | -3 | -1
CCOC(=O)CC(=O)CSc1nc2ccc(C)cc2cc1C#N | 3.8* | 4 | 8.8* | 11* | 0.9*
COC(=O)[C@]12C=CCN1[C@@H](c1ccc(C(F)(F)F)cc1)c1c(c3ccccc3n1S(=O)(=O)c1ccc(C)cc1)C2 | 0 | 4 | -6 | 2 | -1
SMILES | DAX1 StAR inh | hcDAF-12 act | SMARCA2 act | hgDAF-12 ag | ssDAF-12 act
Cc1ccc(C(=O)Nc2c3c(nn2-c2ccccc2)CS(=O)(=O)C3)cc1C | 0 | 5.8* | -3 | 0 | -1
Cc1occc1-c1nc(-c2ccccn2)no1 | 3 | 6.0* | 2 | 11* | 1
Cc1cccc(NC(=O)Nc2ccncc2)c1 | 0 | -1 | 0 | 4 | 1.1*
CCOc1c(Br)cc(CNc2ccc(N3CCN(C(C)=O)CC3)cc2)cc1OC | -2 | -3 | -2 | -3 | -1
COc1ccc(-n2c(C)cc(/C=C3\SC(=S)NC3=O)c2C)cc1 | 0 | 0 | 2 | 0 | -1
CC(=O)N1CCC(=NNc2nc3ccccc3s2)CC1 | 1 | 6.5* | 1 | 7 | 1
